# According to PubChem BioAssay AID1259415 (National Center for Advancing Translational Sciences (NCATS), 2018):
# Hit rate of the full screen: of about 410,000 compounds, about 18,000 (4.4%) were called active. About 7% were inconclusive and are not listed. Many of the other results were omitted from the sample, so actives are more common in it than they were. Values without a mark were called inactive. Cut-off read from the data, not from the text of the source: active = activity change below about -60%; inconclusive = no clear call, values can overlap the other calls; inactive = above about -39%.
# Assay: qHTS Assay for inhibitors of the human cytomegalovirus (HCMV)
# Conditions: HFF cells, HCMV-luciferase reporter, 72 h; at 57.5 µM; hits give low values
# Method in brief: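 Steps: HFFs plated, 16 h 37C; compounds added; HCMV-luciferase added to MOI 1 PFU/cell; 72 h 37C; OneGlo reagent, 5 min room temperature; luminescence read, normalized to controls.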
# % is set by controls: 0 for no effect and ±100 for the full control effect.
row,Structure (SMILES),"activity change, negative = inhibition"
1,COc1ccc(N2CC(C(=O)NCCN3C(=O)S/C(=C\c4cccnc4)C3=O)CC2=O)c(OC)c1 (stereo not given),24.9%
2,CCOC(=O)[C@]12CCC=C1N(Cc1cccc3ccccc13)C(=O)[C@H](CC(=O)NCc1cccc(C(F)(F)F)c1)C2,19.4%
3,COc1cccc(N=C2SC(C(=O)Nc3cccc(Cl)c3)CC(=O)N2C)c1 (stereo not given),-4.69%
4,COc1ccc(CCNC(=O)c2ccc(CS(=O)(=O)c3ccc(Br)cc3)o2)cc1OC,-92.4% (active)
5,CN(C(=O)COC(=O)Cn1cnc2c1c(=O)n(C)c(=O)n2C)C1(C#N)CCCCC1,40.8%
6,COc1ccc(OC)c(NC(=O)C2CCN(S(=O)(=O)c3ccc(C)cc3)CC2)c1,-12.3%
7,Cc1oc2ncn(CC(C)C)c(=O)c2c1C(=O)N1CCN(c2ccccc2F)CC1,14.5%
8,CC(CCCc1ccccc1)NC(=O)c1nn(-c2ccc(Cl)cc2)nc1CO (stereo not given),-5.56%
9,CCOc1ccccc1NC(=O)NC1CCCCCCC1,-14.2%
10,CC(=O)c1cccc(NC(=O)CSc2nc3c(c(=O)[nH]2)CCC3)c1,-2.89%
11,COc1cc2nc(NCC(C)c3ccccc3)n3nc(-c4ccccc4)nc3c2cc1OC (stereo not given),5.32%
12,CCN(CCCNC(=O)c1cc2c(=O)n(CC)c3ccccc3c2s1)Cc1ccccc1,-82.5% (active)
13,Cc1cc(C)nc(S/C=C/C(=O)c2ccccc2)n1,-90.7% (active)
14,O=C(C1CC1)N1N=C(c2ccc(Br)cc2)CC1(O)C(F)(F)F (stereo not given),10%
15,COc1ccc(CNC(=O)CSCc2nc(-c3ccccc3F)oc2C)cc1,-16%
16,COC(=O)C(C)N=Cc1ccccc1 (stereo not given),-19.2%
17,CC1CC(C)CN(S(=O)(=O)c2cccc(C(=O)N3C(=O)c4cccc(N)c4C3=O)c2)C1 (stereo not given),4.25%
18,CCc1ccc(NC(=O)C(C)OC(=O)/C=C/c2cccc([N+](=O)[O-])c2)cc1 (stereo not given),7.98%
19,Cn1c(=O)c(=O)n(C)c2cc(NC(=O)c3ccccc3Br)ccc21,-5.7%
20,Cc1ccc(-c2ccc(CCC(=O)O)n2-c2ccc(C(N)=O)cc2)cc1,15%
21,CCCN(CCC)CCNC(=O)c1ccc2c(c1)NC(=O)C(CS(=O)(=O)Cc1cccc(Br)c1)N2 (stereo not given),-22.3%
22,O=C(CSc1nc2ccccc2nc1Cc1ccccc1)N1CCCCC1,-18.6%
23,CC1(C)CC(=O)C=C(c2ccc(Cl)c(C(F)(F)F)c2)C1,-4.75%

row,Structure (SMILES),"activity change, negative = inhibition"
1,COc1ccccc1NC(=O)c1cc(C2CC2)nc2c1c(C)nn2-c1ccc(C)cc1,16.5%
2,O=C(Nc1c(C(=O)N2CCCCC2)cnn1-c1ccccc1)c1ccco1,22.9%
3,Cc1nc2c(-c3ccc(F)cc3)c(C)nn2c(C)c1CCC(=O)N1CCN(c2ccccn2)CC1,-68.5% (active)
4,COc1ccccc1CNC(=O)CCCCn1c(=O)c2ccccc2n(CC(=O)Nc2cc(Cl)ccc2C)c1=O,-9.62%
5,Cc1ccc(C)c(NC(=O)C2CCCN(S(=O)(=O)c3cn(C)cn3)C2)c1 (stereo not given),44.9%
6,O=C(NCc1ccco1)O[C@H]1CC[C@@]23CCCN2C(=O)CCC[C@H]3[C@H]1Cc1ccccc1,13.9%
7,O=C(Cn1nc(C(F)(F)F)c2c1CCCC2)Nc1ccc(Cl)cc1,-105% (active)
8,CCN(CC(=O)NC(=O)NCc1ccccc1)Cc1nc2ccccc2c(=O)[nH]1,5.98%
9,COc1ccc(C)cc1NC(=O)CCc1c(C)nn(-c2ccc(N3CCOCC3)nn2)c1C,39.1%
10,CC1Cc2ccccc2N1S(=O)(=O)c1cccc(C(=O)NCC(c2ccco2)N2CCCC2)c1 (stereo not given),-24%
11,CCc1cccc(NC(=O)c2cc(-c3ccccc3)n[nH]2)c1,46.1%
12,CCC(C)(C)NC(=O)CN(C(=O)C(=O)Nc1ccc2c(c1)OCCO2)C(C)(C)CC,21.3%
13,COc1ccc(CCNC(=O)c2cn(C)c3ccc(S(=O)(=O)N(C)C4CCCCC4)cc3c2=O)cc1OC,7.75%
14,CSc1ncc(Cl)c(C(=O)Nc2ccc(S(=O)(=O)N3CCCC(C)C3)cc2)n1 (stereo not given),-86% (active)
15,Cc1nc2c(c(C)nn2-c2ccccc2)c(C)c1CCC(=O)NCCc1ccc(Cl)cc1,-1.35%
16,CCOc1ccccc1NC(=O)c1ccc2c(c1)CCN2S(=O)(=O)c1ccc(C)cc1,18.6%
17,CCOC(=O)C1CCCN(C(=O)c2sc3nc(C)nc(N4CCOCC4)c3c2C)C1 (stereo not given),-14%
18,CC(C)(C)Oc1ccccc1Nc1nc(NCCO)nc(N2CCCC2)n1,1.45%
19,COc1ccc(-c2noc(CSc3nc(C)cc(=O)[nH]3)n2)cc1OC,14.1%
20,COc1ccc(CNC(=O)C2=Cc3cccc(OC)c3OC2)cc1OC,-2.4%
21,CC(NC(=O)c1ccccc1F)c1cccc2ccccc12 (stereo not given),-5.98%
22,COc1ccc(NC(=O)COCc2cc(-c3ccco3)on2)cc1,10.4%
